From the OligoGym collection

target: IFT52; assay: pooled miR-30 sensor sort-seq; sequence = guide strand; settings: shRNA

First: TATTCTTCTAGTAAAAAGTTAA
Second: TGAACATGTGACATGAACCAAG
The sensor-assay potency score (higher = more potent) of the first is lower: -1.44 for the first, -0.609 for the second.

TAATCCACAGTTTTACTCCATT was tested, and the sensor-assay potency score (higher = more potent) was -1.37.

target: IGFBP3; assay: as above; settings: shRNA

Compared with TTTAGCATGCCCTTTCTTGATG, TTGATGATGATTATCTTTGAAT is higher in sensor-assay potency score (higher = more potent): -1.17 for the first, -0.974 for the second.

Compared with TAGCATTTCCTGGAGCTGGCGG, TCGTAGTCAACTTTGTAGCGCT is higher in sensor-assay potency score (higher = more potent): -0.626 for the first, -0.259 for the second.

First: TTCTTGATGATGATTATCTTTG
Second: TACTTATCCACACACCAGCAGA
The sensor-assay potency score (higher = more potent) of the first is higher: -1.16 for the first, -1.2 for the second.

First: TATCTTTGAATGGAGGGGGTGG
Second: TTTCTTGATGATGATTATCTTT
The sensor-assay potency score (higher = more potent) of the first is higher: -0.842 for the first, -1 for the second.

Going from TATCTGTGCTCTGAGACTCGTA to TAGTCAACTTTGTAGCGCTGGC, the sensor-assay potency score (higher = more potent) rises from -0.405 to -0.23.

Going from ATCTGTGCTCTGAGACTCGTAG to TTTCTTATAAAATCCCTTCTTG, the sensor-assay potency score (higher = more potent) rises from -0.551 to -0.488.

target: IGFBP7; assay: as above; settings: shRNA

Going from TTGCACACGCACACGCCGCTTA to TATAACTAAAGTGTTAGTGGAT, the sensor-assay potency score (higher = more potent) rises from -0.533 to 0.0715.

Going from TATTTCTCTGTGTAAAACCAGT to TATGGAAGGACCTTGCTCGCAG, the sensor-assay potency score (higher = more potent) rises from -0.876 to 0.0924.

First: TTTTTGCTGATGCTGAAGCCTG
Second: TAGAGGAGATACCAGCACCCAG
The sensor-assay potency score (higher = more potent) of the first is higher: -1.34 for the first, -1.77 for the second.

Compared with TAGTCTTGATGTGTGATCTTTA, TGTCCTTTGAACTCCATAGTGA is higher in sensor-assay potency score (higher = more potent): -0.24 for the first, -0.0168 for the second.

Compared with TTTATTTTGTATTTCTCTGTGT, TTATTTTGTATTTCTCTGTGTA is higher in sensor-assay potency score (higher = more potent): 0.392 for the first, 0.738 for the second.

First: TCCATGACTACTTTTAACCATG
Second: ATATTCTCCAGCATCTTCCTTA
The sensor-assay potency score (higher = more potent) of the first is lower: -1.58 for the first, 0.0623 for the second.

target: IGLL1; assay: as above; settings: shRNA

Going from TTGGGCTGACTTAAAACGGTGA to TGCTCTGCGATGCAGCTGTTGG, the sensor-assay potency score (higher = more potent) falls from -0.209 to -1.49.

Compared with TGGACCGGCTGCTTCCTCCAGG, TACTTGTTGTTGCTCTGTTTGG is higher in sensor-assay potency score (higher = more potent): -1.11 for the first, -0.977 for the second.

First: TCACCGTCAAGATTCCCGGATA
Second: TAGCCTTGTTGGCTTGGAGCTC
The sensor-assay potency score (higher = more potent) of the first is lower: -1.01 for the first, -0.995 for the second.

First: AGACACACCAGTGTAGCCTTGT
Second: TACCACGGCCAGACCCAGCAGC
The sensor-assay potency score (higher = more potent) of the first is higher: -0.487 for the first, -0.916 for the second.

First: TCAGGTAGCTGCTGGCCGCGTA
Second: TGCAGCTGTTGGGCGCAGCAGG
The sensor-assay potency score (higher = more potent) of the first is higher: -0.554 for the first, -1.51 for the second.

First: TGAGACACACCAGTGTAGCCTT
Second: TTGTTGTTGCTCTGTTTGGAGG
The sensor-assay potency score (higher = more potent) of the first is higher: 0.221 for the first, -1.19 for the second.
